PubChem BioAssay (EPA / NIEHS)
Records with an inconclusive call do not appear. The source made the active and inactive calls. How the source made its calls: active means hit-call score of the fitted dose curve at least 0.9, where 1 is the maximum; inconclusive means response in the unintended direction; inactive means score below 0.9.

The molecules below were run against Peroxisome proliferator-activated receptor gamma (Homo sapiens) (UniProt P37231) (assay: ATG_PPARg_TRANS: Attagene TRANS-FACTORIAL HepG2 Assay for human Peroxisome Proliferator-activated Receptor-gamma (PPARg) (AID 2283007)).
Peroxisome proliferator-activated receptor gamma (Homo sapiens), sequence (P37231 whole entry, looked up, the tested form may be a part): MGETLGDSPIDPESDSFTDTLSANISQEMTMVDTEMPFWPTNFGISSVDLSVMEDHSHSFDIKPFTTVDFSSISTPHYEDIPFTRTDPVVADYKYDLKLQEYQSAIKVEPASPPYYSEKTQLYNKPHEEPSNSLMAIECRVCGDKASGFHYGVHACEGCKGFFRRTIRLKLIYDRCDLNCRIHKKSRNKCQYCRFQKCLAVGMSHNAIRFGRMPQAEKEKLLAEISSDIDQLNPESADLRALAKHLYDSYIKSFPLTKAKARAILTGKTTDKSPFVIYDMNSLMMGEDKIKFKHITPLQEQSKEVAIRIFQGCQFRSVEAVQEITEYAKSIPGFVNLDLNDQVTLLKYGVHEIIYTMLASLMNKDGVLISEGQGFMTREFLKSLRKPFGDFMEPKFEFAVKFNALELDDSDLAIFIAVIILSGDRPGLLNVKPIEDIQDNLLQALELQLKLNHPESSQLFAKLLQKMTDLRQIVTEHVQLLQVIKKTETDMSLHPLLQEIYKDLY
Method in brief: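 Transient transfection of HepG2 with GAL4-UAS-driven reporter units; chemical dosing 24 h; total RNA → oligo(dT) RT → PCR with reporter primers → 6-FAM primer extension → HpaI digest 2 h 37 C → capillary electrophoresis. Positive direction vs DMSO.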
In the case of `CCC(CC)CO`, the outcome is reported as “inactive”. `CCCCCCC(O)CCOC(C)=O` (configuration not stated) was tested, and the outcome was “inactive”. With `C=C(C)CCCC(C)CCO` (configuration not stated) the AC50 was 41.9 µM (active). For `CCCc1ccc(N)cc1`, the outcome was “inactive”. For `CCCCN(CCCC)CCCCCCN(CCCC)CCCC`, the outcome was “inactive”. With `Cc1cccc(C)c1` the outcome was “inactive”. `CCOC(=O)CC(C)C` was tested, and the outcome was “inactive”. For `C=COCC1CCC(COC=C)CC1` (configuration not stated), the outcome was “inactive”. With `CCCOC(=O)CC` the outcome was “inactive”. `C=CCOC(=O)/C=C\C(=O)OCC=C` was tested, and the AC50 was 1.96 µM (active). For `C1COCO1`, the outcome was “inactive”. In the case of `COc1cc(OC)c2ccc(=O)oc2c1`, the outcome is reported as “inactive”. In the case of `CC(C)CCOC(=O)CC(C)C`, the outcome is reported as “inactive”. For `CCCCCCCCSCc1cc(C)c(O)c(CSCCCCCCCC)c1`, the outcome was “inactive”. With `CCCCCCCOC(C)=O` the outcome was “inactive”.

These molecules were tested against Nuclear receptor subfamily 1 group I member 2 (Homo sapiens) (UniProt O75469) (assay: ATG_PXR_TRANS: Attagene TRANS-FACTORIAL HepG2 Assay for human Pregnane X Receptor (PXR) (AID 2283008)).
Nuclear receptor subfamily 1 group I member 2 (Homo sapiens), sequence (O75469 whole entry, looked up, the tested form may be a part): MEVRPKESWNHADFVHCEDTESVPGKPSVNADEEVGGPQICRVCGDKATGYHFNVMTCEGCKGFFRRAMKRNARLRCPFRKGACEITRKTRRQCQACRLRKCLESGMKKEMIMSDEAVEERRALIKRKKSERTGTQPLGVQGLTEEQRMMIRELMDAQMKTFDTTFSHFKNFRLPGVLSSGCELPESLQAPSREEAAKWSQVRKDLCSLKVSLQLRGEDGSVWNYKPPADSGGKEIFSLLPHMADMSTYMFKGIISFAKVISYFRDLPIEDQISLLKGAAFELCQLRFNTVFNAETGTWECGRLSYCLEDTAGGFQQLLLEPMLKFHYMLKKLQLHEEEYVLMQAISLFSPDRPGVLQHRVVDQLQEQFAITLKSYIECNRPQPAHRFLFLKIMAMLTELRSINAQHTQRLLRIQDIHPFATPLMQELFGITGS
Method in brief: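 Fluorescence intensity of FAM-labelled, HpaI-digested reporter amplicons, separated by capillary electrophoresis, quantifies induction. HepG2 cells with PXR-Gal4 trans-reporter system were exposed 24 h; DMSO defines baseline.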
With `CCC(CC)CO` the outcome was “inactive”. In the case of `CC(=O)CC(=O)N(C)C`, the outcome is reported as “inactive”. For `C=C(C)CCCC(C)CCO` (configuration not stated), the AC50 was 9.99 µM (active). For `Cc1ccncc1`, the outcome was “inactive”. For `Cc1ccc(C(C)(C)O)cc1`, the outcome was “inactive”. `CC1=CCC(C(C)(C)O)CC1` (configuration not stated) was tested, and the outcome was “inactive”. With `CC(C)N(c1ccccc1)C(C)C` the outcome was “inactive”. In the case of `CC(CO)c1ccccc1` (configuration not stated), the outcome is reported as “inactive”. For `C=CCOCC(O)CO` (configuration not stated), the outcome was “inactive”. For `CCOC(=O)CC(C)C`, the outcome was “inactive”. `NC(=O)c1cnccn1` was tested, and the outcome was “inactive”. For `CC(C)(C)c1cc(CCC(=O)OCCSCCOC(=O)CCc2cc(C(C)(C)C)c(O)c(C(C)(C)C)c2)cc(C(C)(C)C)c1O`, the outcome was “inactive”. `C=CCOC(=O)/C=C\C(=O)OCC=C` was tested, and the outcome was “inactive”. In the case of `CCOC(=O)CC1(C)OCC(C)O1` (configuration not stated), the outcome is reported as “inactive”. With `CCCC1CCOC(C)S1` (configuration not stated) the outcome was “inactive”. In the case of `CC(C)(O)C(=O)c1ccc(OCCO)cc1`, the outcome is reported as “inactive”. With `CCCCCCCOC(C)=O` the outcome was “inactive”.
